# Out of some 320,000 compounds screened, about 2,100 (0.66%) were called active. Not shown: some 53% with an inconclusive outcome. Calls follow the shape of the dose curve; as a rule, active = well fitted inhibition curve with a large enough effect in the signal ratio, with a control signal flat (not every such curve was filed as active); inconclusive = small, poorly fitted or top-dose-only effect, or effect the other way, or a change in a side signal; inactive = flat fitted curve, though single readings scatter; the % refers to the signal ratio. Many of the other results were omitted from the sample, so actives are more common in it than they were.
# Test: qHTS Assay for Lipid Storage Modulators in Drosophila S3 Cells;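 as to cell number change: cells counted by Cell Tracker Red CMTPX staining in the red channel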; as to lipid storage change, negative = inhibition: % is scaled to controls: 0 for no effect and ±100 for the full control effect
# Conditions: BODIPY lipid droplet fluorescence, 18-24 h, cells fed with added oleic acid; cell number change: measured here: cell count max response; series mostly up to 46.1 µM; lipid storage change, negative = inhibition: at the top concentration
# Summary of the method: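 Laser-scanning cytometry quantifies lipid droplet accumulation (500–530 nm total intensity; droplet/cell object ratio) in oleic acid-fed (400 uM added) Drosophila S3 cells treated with a concentration series. 20 uM Triacsin C defined 100% inhibition.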
# Potency is read from the fitted curve at half-maximal effect.
SMILES,outcome,cell number change,"lipid storage change, negative = inhibition",Potency
O=C(c1c[nH]c(C(=O)C(Cl)(Cl)Cl)c1)c1ccccc1Br,,7.04%,-13.6% (inactive),
c1cncc(CNc2ncnc3sccc23)c1,inactive,-4.09%,,
O=C(COC(=O)c1ccccn1)NCc1ccccc1Cl,,,-5.2% (inactive),
O=C1c2ccccc2C(=O)N1CCCOc1ccccc1,,-1.01%,28.1% (inactive),
COc1ccc(Cl)cc1NC(=S)NC(=O)c1ccco1,,1.24%,17.2% (inactive),
O=C(O)CCCCCN1C(=O)/C(=C\c2ccncc2)SC1=S,,-19.2%,,3.26 µM (active)
Cc1cc(C)nc(N2CCN(C(=O)CCC(=O)Nc3nnc(C(C)C)s3)CC2)n1,,0.873%,0.665% (inactive),
Cc1nn(-c2ccccc2)c(C)c1-c1ccccc1O,,-20.1%,,7.31 µM (active)
COc1cc(C#N)ccc1OCC(=O)NCc1cccs1,inactive,,,
CCN(CC)S(=O)(=O)c1ccc(F)cc1,,12.5%,-5.13% (inactive),
CCC(=O)Nc1ccc(-c2nnc(SCC(=O)Nc3nccs3)n2C)cc1,,0.852%,8.69% (inactive),
N#C/C(=C\c1c(N2CCCCCC2)nc2ccccn2c1=O)C(=O)NC1CCS(=O)(=O)C1 (stereo unspecified),,,20.6% (inactive),
Cc1cc(N2CCOCC2)n2ncc(-c3ccccc3)c2n1,inactive,-5.35%,,
Cc1cc(NC(=O)Nc2cccc([N+](=O)[O-])c2)no1,,,18.7% (inactive),
O=c1[nH]c2ccc(S(=O)(=O)N3CCCCC3)cc2o1,,2.33%,3.63% (inactive),
COc1ccccc1CNC(=O)c1ccc(C)s1,,2.24%,7.86% (inactive),
CCOC(=O)CNC(=O)CSc1nc(Cc2ccccc2)nc2ccccc12,,-15.2%,,7.31 µM (active)
CCOc1ccc(NC(N)=O)cc1,inactive,1.62%,,
CN(C)S(=O)(=O)c1cccc(COC(=O)CCNC(=O)c2ccc([N+](=O)[O-])cc2)c1,,9.78%,,2.31 µM (active)
Cc1ccc(OCc2nc(C#N)c(N3CCCCC3)o2)cc1,inactive,15.9%,,
Cc1ccccc1N(CC(=O)NC1CCCC1)C(=O)c1csnn1,,-1.91%,0.767% (inactive),
COC(=O)CNC(c1ccccc1)c1cc(Br)ccc1NC(C)=O (stereo unspecified),,6.76%,10.9% (inactive),
CCCCN(C)CCn1c(=S)[nH]c2cc(OCC)c(OCC)cc2c1=O,,5.41%,1.86% (inactive),

SMILES,outcome,cell number change,"lipid storage change, negative = inhibition",Potency
Cc1ccc2c(c1)C(=O)C(=O)N2CCCOc1ccccc1C,,-3.05%,0.449% (inactive),
CCCNc1ncnc2nc[nH]c12,,19.1%,12.9% (inactive),
Cc1cc(=O)n2nc(N3CCCC(C(=O)NCc4ccccc4Br)C3)sc2n1 (stereo unspecified),,-27.4%,,1.46 µM (active)
CC(=O)Nc1ccc(C(=O)OCC(=O)N2CCC(Cc3ccccc3)CC2)cc1,,-6.23%,,2.91 µM (active)
CN(/N=C/c1cc(Cl)ccc1O)C1=NS(=O)(=O)c2ccccc21,,12.6%,,3.66 µM (active)
CC(C)NC(=O)CN(Cc1ccc2c(c1)OCO2)C(=O)CCC(=O)Nc1ccccn1,,0.42%,,18.4 µM (active)
COc1cccc(CNC(=O)CCCNS(=O)(=O)c2cccs2)c1,,-2.45%,-4.23% (inactive),
CC(=O)Nc1ccc(NC(=O)C(C)OC(=O)CCC(=O)c2ccc(F)cc2)cc1 (stereo unspecified),,8.99%,2.38% (inactive),
COc1ccccc1NC(=O)C1CCCN(S(=O)(=O)c2ccc(-n3cnnn3)cc2)C1 (stereo unspecified),inactive,-7.69%,,
O=C(CNC(=O)c1ccccc1)OCc1cccc([N+](=O)[O-])c1,,-2.11%,0.419% (inactive),
COc1ccc(OC)c(S(=O)(=O)N2CCC(C(=O)N3CCCCCC3)CC2)c1,inactive,10.5%,,
NC(=O)CSc1nc(N)c2c3c(sc2n1)CCCCC3,,-16.5%,12.7% (inactive),
CC1CC(C)CN(C(=O)COC(=O)c2c[nH]c3ccccc23)C1 (stereo unspecified),,-17%,,0.92 µM (active)
CCOc1ccc(C(=O)NCC(=O)OCc2ccc(F)cc2Cl)cc1,,13.4%,8.58% (inactive),
Cn1ccs/c1=N\S(=O)(=O)c1ccc(F)cc1,inactive,,,
CCOC(=O)N1CCN(c2c(NC3CCN(Cc4ccccc4)CC3)c(=O)c2=O)CC1,,6.86%,3.89% (inactive),
Cn1c(=O)c2c(nc(NCc3ccco3)n2CC(O)CO)n(C)c1=O (stereo unspecified),inactive,9.76%,,
CCOC(=O)C(NC(C)=O)(Nc1cccc(F)c1)C(F)(F)F (stereo unspecified),,-1.43%,,4.11 µM (active)
CN(C(=O)c1ccc(F)c(S(=O)(=O)N2CCOCC2)c1)C1CCCCC1,,0.139%,24.8% (inactive),
CCOc1ccc(S(=O)(=O)Nc2cccc(C(=O)N3CCN(c4ccc(OC)cc4)CC3)c2)cc1,,-10.3%,6.02% (inactive),
Cc1ccc(Nc2ccccc2)nn1,,17%,5.52% (inactive),
O=S(=O)(c1ccc(F)cc1)N1CCCN(Cc2c(F)cccc2F)CC1,inactive,,,
CCN(Cc1ccccc1)S(=O)(=O)c1ccc(C(=O)N(CCCN(C)C)c2nc3cc(OC)ccc3s2)cc1,,7.95%,11.6% (inactive),

# — PubChem BioAssay AID2685 (National Center for Advancing Translational Sciences (NCATS), 2010)
